Shown are actives, neighbours in structure and some others; about 21% of the full set was active somewhere.
Cycloheximide cs: Cycloheximide Counterscreen for Small Molecule Inhibitors of Shiga Toxin. AID 2314, 2010. 12% of 300,000 active. cell reporter, cycloheximide protein synthesis inhibition counterscreen. max response, %; in the data active means max response mostly above about 13%, no sharp cut-off; inactive means mostly below about 14%; further: read at 38.3 µM for the half of the compounds with a filed dose
NS1 function inh: qHTS Assay for Inhibitors of Influenza NS1 Protein Function | Potency, µM (top dose mostly 46.1 µM) | 0.4% of 270,000 active | AID 2326, 2010; calls by dose curve; further: actives are rising curves; nearly all actives have a fitted effect of over 50% in size
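Growth recovery, yeast-based: influenza A NS1 expressed in S. cerevisiae causes slow growth, and suppressors are detected by OD600. The parent strain without NS1 is used as positive control.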
Shiga inhibitor: A qHTS for Small Molecule Inhibitors of Shiga Toxin | 9.2% of 290,000 active | AID 2315, 2010 | Vero cells, Shiga toxin protein synthesis inhibition reporter | inhibition, % at 38.7 µM; in the data active means inhibition mostly above about 28%, no sharp cut-off; inactive means mostly below about 43%
Pf growth 96h: Primary qHTS for delayed death inhibitors of the malarial parasite plastid, 96 hour incubation. P. falciparum luciferase reporter growth, 96 h. Potency, µM (series often up to 28.7 µM), actives largely listed as inhibitors. 6.9% of 320,000 active
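Parasite growth measured via integrated firefly luciferase reporter in P. falciparum. Infected erythrocytes at 2% hematocrit, 0.05% parasitemia final were treated 96 hours at 37 C under 5% CO2, and luminescence was read.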
FBPA Giardia inh: qHTS Assay for Inhibitors of Fructose-1,6-bisphosphate Aldolase from Giardia Lamblia; A8B2U2; purified Giardia FBPA; Potency, µM (doses to about 59.6 µM), actives largely listed as inhibitors; 0.71% of 290,000 active; further: nearly all actives have a fitted effect of over 55% in size
Target sequence (A8B2U2 whole entry, looked up): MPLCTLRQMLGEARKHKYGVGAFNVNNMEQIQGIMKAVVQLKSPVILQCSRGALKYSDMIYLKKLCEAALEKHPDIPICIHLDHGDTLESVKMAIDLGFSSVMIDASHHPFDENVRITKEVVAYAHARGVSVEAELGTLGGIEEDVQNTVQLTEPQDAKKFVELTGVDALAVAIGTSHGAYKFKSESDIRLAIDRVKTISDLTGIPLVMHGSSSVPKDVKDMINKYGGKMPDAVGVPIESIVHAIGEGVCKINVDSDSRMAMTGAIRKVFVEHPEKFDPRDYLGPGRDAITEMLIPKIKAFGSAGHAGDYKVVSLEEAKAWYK
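40 nM FBPA preincubated 10 min at RT with compound (up to 57.5 uM final), then substrate plus GAPDH/TPI/NAD/arsenate coupling and diaphorase/resazurin added. Fluorescence read after 20 min at RT, 525/598 nm.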
Pf growth 48h: Primary qHTS for delayed death inhibitors of the malarial parasite plastid, 48 hour incubation. P. falciparum luciferase growth in erythrocytes, 48 h. 5.9% of 310,000 active. Potency, µM (titrated, usually from 28.7 µM), usual class: inhibitors
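Cell-based growth assay: transgenic P. falciparum expressing firefly luciferase, cultured in red cells within RPMI 1640 containing 0.5% w/v Albumax, 24 mM bicarbonate and gentamycin. A drop in luciferase activity indicates inhibition.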
A number is an active result; . = inactive; ? = inconclusive; / = no result given; [ ] = dose if it differs, or a comment. Unless noted, the call rests on the fitted dose curve; in most records, active means well fitted curve in the direction sought with a large enough effect; inconclusive means small, poorly fitted or top-dose-only effect, or another doubt; inactive means no such curve, though single readings can be large; an effect the other way counts as inactive or inconclusive.

SMILES	Cycloheximide cs	NS1 function inh	Shiga inhibitor	Pf growth 96h	FBPA Giardia inh	Pf growth 48h
Cc1nc(C)c(C(=O)Nc2cccc(F)c2)s1	19	.	35	.	.	.
CC1=C(C(=O)OCc2ccccc2)C(c2ccccc2)NC(=O)N1CCCC(=O)O (stereo unspecified)	.	.	.	?	.	?
COc1ccc(OC)c(Nc2ncnc3sccc23)c1	15	.	.	.	.	.
CCc1nnc(NC(=O)c2ccncc2)s1	.	.	.	.	.	.
Cc1ccsc1C(=O)NCCc1nnc2ccccn12	30.6	.	72.3	.	.	.
CCN(Cc1ccccc1)C1CCN(Cc2ccccc2)CC1	.	.	.	.	?	?
CCOC(=O)CN1C(=O)S/C(=C/c2ccco2)C1=O	15.1	.	.	.	.	.
CCN1CCN(c2nc3ccccc3s2)CC1	33.1	.	76.6	.	.	.
Cc1ccc2c(c1)N(CC(=O)N1CCCCC1)C(=O)CO2	.	.	.	?	/	.
Cc1cc(C)n2nc(C(=O)OCC(=O)NCc3ccc(Cl)cc3)nc2n1	/	/	/	.	/	.
CC(C)c1ccc(OCC(=O)Nc2cccc(C(=O)Nc3ccccc3C(=O)O)c2)cc1	.	.	.	9.3µM	.	?
CC(C)c1ccc(N(C(=O)c2snc(C(N)=O)c2N)C(C(=O)NC2CCCC2)c2ccncc2)cc1 (stereo unspecified)	15	.	.	.	/	?
CCCCC[C@H](O)/C=C/[C@H]1OC(O)C[C@H](O)[C@@H]1C/C=C\CCCC(=O)O (stereo partly specified)	/	/	/	/	.	/
COc1cccc(-c2nn(-c3ccc(C)cc3)cc2C(=O)NCC(c2cccs2)N2CCOCC2)c1 (stereo unspecified)	/	/	/	?	/	3.3µM
Cc1ccccc1CNC(=O)CC1C(=O)NCCN1Cc1c(F)cccc1Cl (stereo unspecified)	.	.	.	2.33µM	.	0.828µM
NS(=O)(=O)c1ccc(CCNC(=O)CCc2nc3sc4c(c3c(=O)[nH]2)CCCC4)cc1	/	/	/	.	/	?
Cc1cccnc1NC1OC(=O)c2ccccc21 (stereo unspecified)	.	.	.	/	.	.
CN(C)c1ccc(NC(=O)CSc2nnc(C3CCCCC3)n2N)cc1	24	.	31	.	.	.
CCOc1ccc2nc(SCC(=O)NCc3ccc(OC)cc3)[nH]c2c1	.	.	63.4	.	.	.
O=c1c(-c2nnc(SCc3ccc(Cl)cc3)o2)cccn1Cc1ccccc1	.	.	.	13.1µM	.	?
CN(C)c1ccc(NC(N)=S)cc1	.	.	.	.	.	.
CCn1cc(CCCC(=O)NCc2cccc(OC)c2)c2ccccc21	.	.	.	?	.	?
O=C(Nc1ccncc1)Nc1ccc(F)cc1F	27.3	.	54.2	.	.	9.28µM
Cc1ccnc(NC(=O)c2cccc(OC(F)F)c2)n1	.	.	69.1	.	.	.
N[C@@H](Cc1cc(I)c(O)c(I)c1)C(=O)O	.	.	.	.	.	.
SMILES	Cycloheximide cs	NS1 function inh	Shiga inhibitor	Pf growth 96h	FBPA Giardia inh	Pf growth 48h
COc1cccc(CN(C)C(=O)c2ccc(NC(=O)CC3SC(N4CCCC4)=NC3=O)cc2)c1OC (stereo unspecified)	/	/	/	6.57µM	/	?
O=[N+]([O-])c1ccc2ncccc2c1CCc1c([N+](=O)[O-])ccc2ncccc12	/	.	/	/	/	/
CC(C(=O)NC1CCCC1)N1CCN(S(=O)(=O)c2ccc(C(C)(C)C)cc2)CC1 (stereo unspecified)	/	/	/	1.5µM	/	1.5µM
C=C(C(C)=O)C(O)/C=C/c1ccco1 (stereo unspecified)	/	/	/	/	.	/
Cc1ccc(S(=O)(=O)CC(=O)c2ccccc2)cc1	.	.	.	.	.	.
COc1cc(/C=C(\C#N)c2ccccn2)ccc1OCc1ccc(Cl)cc1	.	.	.	5.2µM	.	6.6µM
CC1=C(C(=O)OCc2ccccc2)C(c2ccc(Cl)cc2)NC(=O)N1CCCCCC(=O)O (stereo unspecified)	.	.	.	12µM	.	?
CC(=O)Nc1ccc2c(c1)OCO2	.	/	.	.	.	.
CC(C)(C)C(=O)NNC(=O)c1cc2sccc2s1	.	.	.	.	.	.
NNC(=O)c1oc2nc(-c3ccc(Cl)cc3)cc(-c3ccccc3)c2c1N	.	.	.	2.62µM	.	4.15µM
Cc1c(C(=O)Nc2ccccc2)sc2nc(-c3ccccc3)cn12	38.7	.	61.0	?	.	?
C#CCSc1nnc(-c2ccc(O)cc2)o1	52.9	/	62.1	.	.	.
CCOc1cccc(NC(=O)C2CC(=O)N(c3ccc(F)cc3)C2)c1 (stereo unspecified)	.	.	.	?	.	.
COc1cc(NC(C)C(=O)N2CC(C)OC(C)C2)cc(OC)c1 (stereo unspecified)	.	.	.	/	?	4.65µM
CNC(=O)c1ccsc1NC(=O)c1ccccc1	24.7	.	15.7	?	.	.
CN1C[C@@H]2C(c3ccccc3)C3(c4ccccc4)CC2(C3)[C@H]1c1ccccc1 (stereo partly specified)	.	.	.	?	.	?
CCOc1cc(C(=O)O)cc(Cl)c1OCC#N	.	.	.	7.38µM	.	.
CC1CCCCC1NC(=O)c1nn(C)c2c1CS(=O)(=O)c1ccccc1-2 (stereo unspecified)	.	.	.	?	.	.
COc1cc2nc(NC(=O)c3ccco3)sc(=O)c2cc1OC	.	.	.	.	.	.
CCN(CC)C(=S)SCC(=O)c1c(C)[nH]c2ccccc12	15	.	.	?	.	.
COc1ccc2oc(=O)c(-c3nnc(N)s3)cc2c1	18.1	/	44.8	?	.	.
Cc1cccc2cc(CN(Cc3ccco3)C(=O)Nc3cccc(C#N)c3)c(Cl)nc12	.	.	.	13µM	.	9.3µM
O=C(C[N+]1(CC#Cc2ccccc2)CCCCC1)c1ccccc1	.	/	.	?	.	9.3µM
CCN(CC)S(=O)(=O)c1ccc(OC)c(NC(=O)CSc2cc(Cl)ccc2Cl)c1	.	.	.	?	.	?
Cc1ccc(NCC(=O)Nc2ccc(Br)cc2)cc1C	18	.	.	?	.	?
SMILES	Cycloheximide cs	NS1 function inh	Shiga inhibitor	Pf growth 96h	FBPA Giardia inh	Pf growth 48h
COc1ccc(N2CCN(C(=O)CN(c3cccc(OC)c3)S(=O)(=O)c3ccccc3)CC2)cc1	.	.	.	?	.	13µM
Cc1ccc(C2C(C(=O)c3ccco3)=C(O)C(=O)N2c2nnc(C)s2)cc1 (stereo unspecified)	.	.	.	.	.	.
Cc1c(C(=O)N2CCc3ccccc32)oc2c1C(=O)CC(C)(C)C2	32.1	.	69.0	.	.	.
O=C(Nc1ccc(S(=O)(=O)N2CCCCC2)cc1)c1ccco1	.	.	.	.	/	?
CC(C)(C)c1ccc(OC2C(O)COC2/C=C/C#Cc2ccccc2)cc1 (stereo unspecified)	/	/	/	/	.[12.9 µM]	/
Cc1ccc(S(=O)(=O)N2CCC(C(=O)OC(C)C(=O)NC3CCCCC3C)CC2)cc1 (stereo unspecified)	/	/	/	?	/	.

Source: PubChem BioAssay (National Center for Advancing Translational Sciences (NCATS))
